Laboratory results reported in PubChem BioAssay.
The source made the active and inactive calls.

Assays:
[1] = system: PRMT1 (protein arginine N-methyltransferase 1); test: PRMT1 binders on small-molecule microarrays, primary screen, biochemical, small-molecule microarray, 635 nm fluorescence (AID 1088); conditions: small-molecule microarray binding, higher = more signal;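 note: binding of Prmt1 protein to compounds spotted on small-molecule microarray slides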
[2] = yeast growth modulation, basal conditions, primary screen, YJM789 clinical isolate, OD600, 24 h (AID 1089);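 note: growth of clinical yeast isolate S. cerevisiae YJM 789 seeded 1000 cells per well; test concentration not given here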; conditions: S. cerevisiae YJM789 growth, higher = more signal, called active from +8 up or from −8 down
[3] = fission yeast growth modulation, primary screen, strain 972, OD600, 24 h, no modulator (AID 1090);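 note: basal condition with compound alone and no growth modifier present; test concentration not given here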; conditions: S. pombe 972 growth, higher = more signal, called active from +8 up or from −8 down
[4] = S. cerevisiae growth modulation with rapamycin, primary screen, strain BY4716, OD600, 96 h (AID 1091); conditions: higher = more signal, called active from +8 up or from −8 down; note: test concentration not given here
[5] = biological target: Torsin-1A-interacting protein 2 (Homo sapiens) (UniProt Q8NFQ8); test: LULL1 binders on small-molecule microarray, primary screen, cell lysate, human LULL1 lysate, 635/667 nm fluorescence (AID 1092); conditions: hLULL1 lysate binding, 635 nm fluorescence, higher = more signal;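 note: probe is lysate of COS7 cells overexpressing human LULL1; score merges per-feature 667 nm fluorescence with signal-to-noise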
Torsin-1A-interacting protein 2 (Homo sapiens), sequence (Q8NFQ8 whole entry, looked up): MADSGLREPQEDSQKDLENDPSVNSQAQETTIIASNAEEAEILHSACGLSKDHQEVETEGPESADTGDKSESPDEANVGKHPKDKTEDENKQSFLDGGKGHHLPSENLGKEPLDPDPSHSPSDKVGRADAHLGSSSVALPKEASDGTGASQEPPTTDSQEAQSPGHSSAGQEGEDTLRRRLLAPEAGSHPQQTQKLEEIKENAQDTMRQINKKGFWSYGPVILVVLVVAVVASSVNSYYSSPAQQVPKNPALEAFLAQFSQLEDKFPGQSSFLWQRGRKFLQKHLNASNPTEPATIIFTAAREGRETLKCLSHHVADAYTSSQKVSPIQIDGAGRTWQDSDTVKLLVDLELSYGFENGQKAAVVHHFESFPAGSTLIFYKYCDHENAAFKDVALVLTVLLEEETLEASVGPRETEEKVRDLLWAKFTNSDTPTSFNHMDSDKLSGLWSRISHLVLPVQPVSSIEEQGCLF

[6] = E. coli growth modulation, two-sided OD650, primary screen, E. coli filamentation project, strain DRC41, 24 h (AID 1093); conditions: OD650, 24 h, higher = more signal, called active from +8 up or from −8 down;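 note: MC1000 strain lacking acrAB efflux and sulA so SOS filamentation is blocked; test concentration not given here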
[7] = small-molecule microarray binders of probe aLefty2, primary screen, biochemical, biotinylated probe, 635/667 nm fluorescence (AID 1094); conditions: higher = more signal;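 note: score merges spot fluorescence near 667 nm with spot signal-to-noise ratio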
[8] = system: Noggin (protein binding on small-molecule microarray); test: Noggin binders on small-molecule microarray, primary screen, biochemical, 635/667 nm fluorescence (AID 1095); conditions: 635 nm fluorescence, higher = more signal;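 note: score merges 667 nm feature fluorescence with signal to noise over triplicate slides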
[9] = biological target: Neurogenic locus notch homolog protein 3 (Homo sapiens) (UniProt Q9UM47); test: NOTCH3 binders on small-molecule microarray, primary screen, biochemical, 635/667 nm fluorescence (AID 1096); conditions: NOTCH3 binding, 635 nm fluorescence, higher = more signal
Neurogenic locus notch homolog protein 3 (Homo sapiens), sequence (Q9UM47 whole entry, looked up): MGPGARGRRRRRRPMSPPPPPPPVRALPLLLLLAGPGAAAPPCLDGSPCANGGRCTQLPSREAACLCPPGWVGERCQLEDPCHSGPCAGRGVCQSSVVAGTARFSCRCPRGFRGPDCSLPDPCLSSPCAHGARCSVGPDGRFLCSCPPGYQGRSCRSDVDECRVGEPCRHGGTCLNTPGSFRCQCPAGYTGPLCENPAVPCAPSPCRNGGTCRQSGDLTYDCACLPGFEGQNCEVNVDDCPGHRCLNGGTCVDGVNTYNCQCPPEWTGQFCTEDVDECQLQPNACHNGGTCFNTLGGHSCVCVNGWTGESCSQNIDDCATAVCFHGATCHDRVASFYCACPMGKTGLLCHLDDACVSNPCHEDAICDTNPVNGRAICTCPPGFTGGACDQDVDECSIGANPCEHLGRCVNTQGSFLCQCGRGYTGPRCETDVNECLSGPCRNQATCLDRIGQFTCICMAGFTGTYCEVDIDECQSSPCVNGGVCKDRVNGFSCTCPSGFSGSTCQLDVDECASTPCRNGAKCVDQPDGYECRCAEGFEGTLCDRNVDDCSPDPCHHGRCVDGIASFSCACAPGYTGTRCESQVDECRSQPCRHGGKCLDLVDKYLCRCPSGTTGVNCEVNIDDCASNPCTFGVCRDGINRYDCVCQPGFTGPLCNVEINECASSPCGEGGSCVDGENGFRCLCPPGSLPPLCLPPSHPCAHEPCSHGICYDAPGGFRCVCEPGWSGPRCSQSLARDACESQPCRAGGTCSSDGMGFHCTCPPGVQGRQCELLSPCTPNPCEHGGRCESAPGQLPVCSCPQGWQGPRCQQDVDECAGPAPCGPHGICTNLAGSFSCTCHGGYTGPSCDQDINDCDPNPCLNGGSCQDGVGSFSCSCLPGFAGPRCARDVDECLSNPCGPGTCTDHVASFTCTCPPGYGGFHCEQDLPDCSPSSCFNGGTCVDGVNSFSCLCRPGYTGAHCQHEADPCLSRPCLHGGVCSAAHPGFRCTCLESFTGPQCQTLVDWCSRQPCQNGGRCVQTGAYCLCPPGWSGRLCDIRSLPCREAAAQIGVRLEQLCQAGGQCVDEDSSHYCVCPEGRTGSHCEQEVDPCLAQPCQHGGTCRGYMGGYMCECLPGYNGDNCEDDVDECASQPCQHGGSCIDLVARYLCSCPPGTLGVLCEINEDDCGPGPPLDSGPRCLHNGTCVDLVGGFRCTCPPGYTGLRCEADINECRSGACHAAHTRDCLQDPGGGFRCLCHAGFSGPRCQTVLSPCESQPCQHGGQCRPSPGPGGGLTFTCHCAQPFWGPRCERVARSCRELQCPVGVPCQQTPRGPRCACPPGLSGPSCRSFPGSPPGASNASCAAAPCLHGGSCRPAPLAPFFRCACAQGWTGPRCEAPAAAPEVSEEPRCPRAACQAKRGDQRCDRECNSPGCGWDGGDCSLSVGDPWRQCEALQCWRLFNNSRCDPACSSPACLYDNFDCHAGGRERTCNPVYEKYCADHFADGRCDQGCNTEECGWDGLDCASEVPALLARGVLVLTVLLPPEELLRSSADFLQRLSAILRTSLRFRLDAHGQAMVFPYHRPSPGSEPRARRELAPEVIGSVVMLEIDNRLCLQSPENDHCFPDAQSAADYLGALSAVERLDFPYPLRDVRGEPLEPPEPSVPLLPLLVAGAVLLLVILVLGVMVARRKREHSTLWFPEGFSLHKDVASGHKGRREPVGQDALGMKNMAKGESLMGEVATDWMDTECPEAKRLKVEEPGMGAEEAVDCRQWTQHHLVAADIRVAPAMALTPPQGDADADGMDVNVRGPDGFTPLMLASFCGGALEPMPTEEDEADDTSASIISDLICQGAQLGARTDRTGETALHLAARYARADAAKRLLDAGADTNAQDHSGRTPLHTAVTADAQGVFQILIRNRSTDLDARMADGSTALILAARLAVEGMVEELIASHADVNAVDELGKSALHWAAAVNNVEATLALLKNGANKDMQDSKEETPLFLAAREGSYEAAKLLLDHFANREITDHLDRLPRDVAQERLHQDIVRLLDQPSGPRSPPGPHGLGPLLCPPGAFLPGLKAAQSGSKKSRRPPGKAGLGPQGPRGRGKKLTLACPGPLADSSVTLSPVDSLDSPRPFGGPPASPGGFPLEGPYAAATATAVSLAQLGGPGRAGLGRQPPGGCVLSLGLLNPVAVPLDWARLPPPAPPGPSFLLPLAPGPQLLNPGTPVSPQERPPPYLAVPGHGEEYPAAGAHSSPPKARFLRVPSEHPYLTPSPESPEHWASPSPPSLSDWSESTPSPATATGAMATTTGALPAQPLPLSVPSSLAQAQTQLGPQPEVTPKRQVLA

[10] = small-molecule microarray binders of probe aEGFR, primary screen, biochemical, biotinylated probe, 635/667 nm fluorescence (AID 1097); conditions: higher = more signal;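 note: probe is a biotinylated anti-EGFR antibody binding compounds printed on slides; score combines fluorescence near 667 nm and signal to noise of each spot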
[11] = system: Plasmodium falciparum Sir2 (PF13_0152, Sir2A); test: pfSir2 binders on small-molecule microarrays, primary screen, biochemical, small-molecule microarray, 635 nm fluorescence (AID 1098); conditions: small-molecule microarray binding, fluorescence 635 nm; higher = more signal;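 note: score merges spot fluorescence intensity with its signal-to-noise ratio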
[12] = small-molecule microarray binders of probe aDKK1, primary screen, biochemical, biotinylated probe, 635/667 nm fluorescence (AID 1099); conditions: higher = more signal;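 note: score merges 667nm spot fluorescence with signal to noise across triplicate slides; reference of the scale not given here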
[13] = small-molecule microarray binders of probe aCHRDL2, primary screen, biochemical, biotinylated probe, 635/667 nm fluorescence (AID 1100); conditions: higher = more signal
[14] = splicing luciferase reporter signal modulators, primary screen, spliceosome inhibition project, cell-based, HEK293, splice +/- reporter (AID 1101); conditions: luminescence, 24 h, higher = more signal, called active from +8 up or from −8 down;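 note: HEK293 cells carrying a splicing-competent luciferase reporter gene; test concentration not given here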
[15] = biological target: Fibroblast growth factor 10 (Homo sapiens) (UniProt O15520); test: FGF10 binders on small-molecule microarrays, primary screen, biochemical, small-molecule microarray, 635 nm fluorescence (AID 1102); conditions: FGF10 binding, fluorescence 635 nm, higher = more signal
Fibroblast growth factor 10 (Homo sapiens), sequence (O15520 whole entry, looked up): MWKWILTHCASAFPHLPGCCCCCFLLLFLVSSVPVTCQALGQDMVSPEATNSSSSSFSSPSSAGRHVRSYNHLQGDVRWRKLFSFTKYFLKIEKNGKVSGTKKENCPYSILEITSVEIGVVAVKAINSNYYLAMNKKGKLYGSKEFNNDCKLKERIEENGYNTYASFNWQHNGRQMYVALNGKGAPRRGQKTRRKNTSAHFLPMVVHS

[16] = system: glycogen synthase kinase-3 (GSK3A per assay name; protocol says GSK3B); test: GSK3 binders on small-molecule microarrays, primary screen, biochemical, small-molecule microarray, 635 nm fluorescence, GSK3A (AID 1103); conditions: small-molecule microarray binding, fluorescence 635 nm; higher = more signal; note: the record names both GSK3A and GSK3B
[17] = biological target: Epidermal growth factor receptor (Homo sapiens) (UniProt P00533); test: EGFR binders on small-molecule microarrays, primary screen, biochemical, small-molecule microarray, 635 nm fluorescence (AID 1104); conditions: EGFR binding, higher = more signal;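 note: score merges 667 nm emission intensity with spot signal to noise over triplicate slides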
Epidermal growth factor receptor (Homo sapiens), sequence (P00533 whole entry, looked up): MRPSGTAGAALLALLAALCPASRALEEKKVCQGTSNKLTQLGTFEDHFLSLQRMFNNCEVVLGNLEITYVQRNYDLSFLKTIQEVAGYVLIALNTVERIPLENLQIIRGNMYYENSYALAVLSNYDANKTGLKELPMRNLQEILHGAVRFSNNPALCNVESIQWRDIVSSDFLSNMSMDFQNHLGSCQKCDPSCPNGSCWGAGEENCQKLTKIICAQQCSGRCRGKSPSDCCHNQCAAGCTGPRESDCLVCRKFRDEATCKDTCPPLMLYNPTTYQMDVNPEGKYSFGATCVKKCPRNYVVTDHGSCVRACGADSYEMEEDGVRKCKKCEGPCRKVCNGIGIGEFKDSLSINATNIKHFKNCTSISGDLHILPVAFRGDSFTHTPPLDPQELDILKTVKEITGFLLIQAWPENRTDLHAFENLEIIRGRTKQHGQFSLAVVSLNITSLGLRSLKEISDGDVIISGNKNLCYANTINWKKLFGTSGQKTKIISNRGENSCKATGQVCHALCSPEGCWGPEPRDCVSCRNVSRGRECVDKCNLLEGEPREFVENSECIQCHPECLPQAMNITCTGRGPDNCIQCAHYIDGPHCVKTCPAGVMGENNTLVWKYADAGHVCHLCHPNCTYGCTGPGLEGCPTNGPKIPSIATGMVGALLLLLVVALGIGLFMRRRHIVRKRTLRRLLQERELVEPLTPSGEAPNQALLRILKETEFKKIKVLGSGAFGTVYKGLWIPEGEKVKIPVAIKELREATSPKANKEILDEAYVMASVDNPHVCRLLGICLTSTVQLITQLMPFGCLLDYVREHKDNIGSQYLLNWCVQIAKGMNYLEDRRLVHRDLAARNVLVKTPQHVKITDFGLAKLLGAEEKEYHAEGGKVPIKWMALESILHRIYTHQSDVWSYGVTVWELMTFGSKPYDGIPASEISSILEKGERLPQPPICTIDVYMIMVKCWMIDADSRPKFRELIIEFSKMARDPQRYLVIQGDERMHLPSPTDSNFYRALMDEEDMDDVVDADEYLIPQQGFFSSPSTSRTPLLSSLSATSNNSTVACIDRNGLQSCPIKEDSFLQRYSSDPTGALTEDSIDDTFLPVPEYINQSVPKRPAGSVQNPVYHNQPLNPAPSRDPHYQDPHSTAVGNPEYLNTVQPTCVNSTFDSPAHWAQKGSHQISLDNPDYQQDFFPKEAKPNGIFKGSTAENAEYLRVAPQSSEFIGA

[18] = biological target: Follistatin-related protein 3 (Homo sapiens) (UniProt O95633); test: FSTL3 binders on small-molecule microarrays, primary screen, biochemical, small-molecule microarray, 635 nm fluorescence (AID 1105); conditions: FSTL3 binding, higher = more signal;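 note: score merges emission near 667 nm and signal to noise per printed spot across three slides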
Follistatin-related protein 3 (Homo sapiens), sequence (O95633 whole entry, looked up): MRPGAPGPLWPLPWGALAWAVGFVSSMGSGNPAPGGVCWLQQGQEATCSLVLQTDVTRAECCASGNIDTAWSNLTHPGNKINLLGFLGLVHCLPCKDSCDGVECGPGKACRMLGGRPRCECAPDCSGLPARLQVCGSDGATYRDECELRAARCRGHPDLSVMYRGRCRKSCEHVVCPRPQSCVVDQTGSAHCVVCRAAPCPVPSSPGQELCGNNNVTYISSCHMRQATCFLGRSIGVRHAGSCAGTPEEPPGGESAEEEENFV

[19] = biological target: Dickkopf-related protein 1 (Homo sapiens) (UniProt O94907); test: DKK1 binders on small-molecule microarrays, primary screen, biochemical, small-molecule microarray, 635 nm fluorescence scan (AID 1106); conditions: DKK1 binding, higher = more signal;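 note: score merges emission near 667 nm with signal to noise over three replicate slides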
Dickkopf-related protein 1 (Homo sapiens), sequence (O94907 whole entry, looked up): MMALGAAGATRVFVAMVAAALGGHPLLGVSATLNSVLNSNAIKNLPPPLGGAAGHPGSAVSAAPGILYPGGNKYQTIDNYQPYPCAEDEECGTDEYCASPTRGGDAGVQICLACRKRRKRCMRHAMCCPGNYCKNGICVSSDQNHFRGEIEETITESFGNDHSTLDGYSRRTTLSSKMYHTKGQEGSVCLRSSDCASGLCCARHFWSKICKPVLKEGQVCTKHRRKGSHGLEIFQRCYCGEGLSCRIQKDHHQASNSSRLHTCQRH

[20] = system: Inhibin beta A chain (activin A); test: INHBA (activin A) binders on microarrays, primary screen, biochemical, small-molecule microarray, 635 nm fluorescence scan (AID 1107); conditions: small-molecule microarray binding, higher = more signal;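 note: mouse activin A protein probed at 4.33 µg/mL on printed slides; score merges bound-protein fluorescence near 667 nm with spot signal-to-noise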

Row | Compound | composite z-score [1] | z-score [2] | z-score [3] | z-score [4] | composite z-score [5] | z-score [6] | composite z-score [7] | composite z-score [8] | composite z-score [9] | composite z-score [10] | composite z-score [11] | composite z-score [12] | composite z-score [13] | z-score [14] | composite z-score [15] | composite z-score [16] | composite z-score [17] | composite z-score [18] | composite z-score [19] | composite z-score [20]
1 | CN1C(=O)C2C=CC(C(O)c3ccc(I)cc3)N(NC(=O)OC(C)(C)C)C2C1=O (stereo not given) | 0.896 | 0.725 (inactive) | -0.424 (inactive) | 0.931 (inactive) | 3.21 | -1.07 (inactive) | 0.0607 | 0.17 | 1.04 | 0.157 | 1.22 | 0.829 | 1.05 | 2.31 (inactive) | 0.599 | 1.24 | 0.04 | 0.925 | -0.168 | 0.599
2 | COc1cccc([C@H]2Oc3ccc(OC)cc3C(=NOC(C)CN3CCCc4nc(C)c(C)cc43)[C@@H]2O)c1 (stereo not given in full) | 1.32 | -0.906 (inactive) | -0.912 (inactive) | -1.19 (inactive) | 0.605 | 0.732 (inactive) | 0.027 | 0.0233 | 0.522 | 0.0506 | -0.403 | -0.207 | -0.335 | -0.467 (inactive) | 0.474 | 0.827 | 0.746 | 0.0288 | 0.492 | -0.109
3 | CCOC(=O)CCN1C(=O)[C@H]2[C@H]3[C@H](O)C=CC(=O)[C@@H]3CC[C@H]2C1=O | 0.0492 | 0.595 (inactive) | 0.361 (inactive) | 1.42 (inactive) | 0.215 | 0.399 (inactive) | -0.239 | 0.641 | 0.629 | 0.0439 | 0.0705 | -0.222 | -0.437 | -0.173 (inactive) | 0.605 | 0.323 | 0.678 | 0.518 | 0.541 | -0.0901
4 | CCCNC(=O)OC[C@H]1O[C@H](CCON=CC[C@@H]2C=C[C@H](OC(C)=O)[C@@H](COC(C)=O)O2)C=C[C@@H]1Oc1ccc(OC)cc1 | 1.18 | -0.704 (inactive) | 0.115 (inactive) | 0.023 (inactive) | 0.667 | 0.457 (inactive) | -0.0159 | 0.643 | 0.249 | 0.0486 | 0.46 | -0.0927 | -0.412 | 0.599 (inactive) | 0.817 | 0.524 | 0.492 | 0.759 | 0.537 | 0.434
5 | COCCOC(=O)N1C(=O)[C@@]2(c3cc(C#CCNC(N)=O)ccc31)[C@H](c1ccc(O)cc1)N1[C@H](c3ccccc3)[C@H](c3ccccc3)OC(=O)[C@H]1[C@@H]2C(=O)N1CCCCCCC1 | 1.55 | 1.2 (inactive) | 0.159 (inactive) | 1.27 (inactive) | 0.859 | 0.576 (inactive) | 0.354 | 1.28 | 1.08 | 0.0396 | 1.08 | 0.614 | 0.356 | -0.364 (inactive) | 1.25 | 0.43 | 0.611 | 1.38 | 0.969 | 0.85
